Consider 34 molecules from ChEMBL document CHEMBL4303122, “Identification of potential treatments for COVID-19 through artificial intelligence-enabled phenomic analysis of human cells infected with SARS-CoV-2” (2020).

The structures appear in SMILES notation. Whole data set: some 1,600 compounds, median “Hit score” near 0.13, cut for the highest 2% near 0.46. The full list was thinned out, with the highest values kept by preference.

In this experiment the test system is SARS-CoV-2. As to the kind of experiment: Antiviral activity against SARS-CoV-2 (USA-WA1/2020 strain) measured by imaging in HRCE cells at MOI 0.4 after 96 hrs (reported as hit score from 0-1 for on-disease vs off-disease activity: scores >0.6 considered hits). The experiment is classed as functional, Homo sapiens.
Take `CC(C)(CO)c1cc2cc(NC(=O)C3(c4ccc5c(c4)OC(F)(F)O5)CC3)c(F)cc2n1C[C@@H](O)CO` [TEZACAFTOR]: the Hit score is recorded as 0.1873.

As for `C=C1/C(=C\C=C2/CCC[C@]3(C)[C@@H]([C@H](C)OCCC(C)(C)O)CC[C@@H]23)C[C@@H](O)C[C@@H]1O` [MAXACALCITOL], the Hit score came out at -0.1282.

For the molecule `CO[C@H]1C[C@@H]2CC[C@@H](C)[C@@](O)(O2)C(=O)C(=O)N2CCCC[C@H]2C(=O)O[C@H]([C@H](C)C[C@@H]2CC[C@@H](OC(=O)C(C)(CO)CO)[C@H](OC)C2)CC(=O)[C@H](C)/C=C(\C)[C@@H](O)[C@@H](OC)C(=O)[C@H](C)C[C@H](C)/C=C/C=C/C=C/1C` [TEMSIROLIMUS], the Hit score came out at 0.4599.

In the case of `COC(=O)N[C@H](C(=O)N1CCC[C@H]1c1ncc(-c2ccc(-c3ccc(-c4cnc([C@@H]5CCCN5C(=O)[C@@H](NC(=O)OC)C(C)C)[nH]4)cc3)cc2)[nH]1)C(C)C`, the Hit score was determined as -0.06011.

Molecule `CC(C)NCC(O)COc1ccc(CCOCC2CC2)cc1` (centres undefined) [BETAXOLOL] showed a Hit score of 0.2742.

`COc1ccc2c(O[C@@H]3C[C@H]4C(=O)N[C@]5(C(=O)NS(=O)(=O)C6CC6)C[C@H]5/C=C\CCCCN(C)C(=O)[C@@H]4C3)cc(-c3nc(C(C)C)cs3)nc2c1C`: the Hit score came out at 0.1824.

With `CC(C)NC[C@@H](O)COc1cccc2ccccc12` [DEXPROPRANOLOL], the Hit score came out at 0.4686.

With `OC(CCN1CCCC1)(c1ccccc1)C1CCCCC1` (centres undefined) [PROCYCLIDINE], the Hit score was 0.2175.

`CN1CC(=O)N2[C@H](c3ccc4c(c3)OCO4)c3[nH]c4ccccc4c3C[C@@H]2C1=O` showed a Hit score of 0.2898.

For the molecule `CC1=C(C)C(=O)C(CCCCCCCCCC[P+](c2ccccc2)(c2ccccc2)c2ccccc2)=CC1=O`, the Hit score is recorded as 0.06177.

As to `CC(C)(C)NC[C@H](O)COc1cccc2c1CCCC2=O` [LEVOBUNOLOL], the Hit score came to 0.1851.

As to `CC(C)(C)C(=O)OCC(=O)[C@H]1CC[C@H]2[C@@H]3CCC4=CC(=O)CC[C@]4(C)[C@H]3CC[C@]12C` [DESOXYCORTICOSTERONE PIVALATE], the Hit score is given as 0.2223.

`C=C1/C(=C\C=C2/CCC[C@]3(C)[C@@H]([C@H](C)/C=C/[C@H](C)C(C)C)CC[C@@H]23)C[C@@H](O)C[C@@H]1O` [DOXERCALCIFEROL]: the Hit score turned out to be 0.4621.

The molecule `Brc1ccc(NC2C3CC4CC(C3)CC2C4)cc1` (centres undefined) registered a Hit score of 0.3495.

The molecule `COC(=O)N[C@H](C(=O)N1CCC[C@H]1c1nc(-c2ccc3c(c2)O[C@@H](c2ccccc2)n2c-3cc3cc(-c4c[nH]c([C@@H]5CCCN5C(=O)[C@@H](NC(=O)OC)C(C)C)n4)ccc32)c[nH]1)C(C)C` [ELBASVIR] registered a Hit score of -0.03781.

Turning to `CCCC(CCC)C(=O)O.CCCC(CCC)C(=O)[O-].[Na+]` [DIVALPROEX SODIUM], the Hit score is 0.2277.

In turn, `CN1[C@@H]2CC[C@H]1C[C@@H](OC(=O)[C@H](CO)c1ccccc1)C2` [HYOSCYAMINE] showed a Hit score of 0.0469.

Consider `C[C@@H]1C[C@H]2[C@@H]3CCC4=CC(=O)C=C[C@]4(C)[C@@]3(F)[C@@H](O)C[C@]2(C)[C@@]1(O)C(=O)COP(=O)([O-])[O-].[Na+].[Na+]` [DEXAMETHASONE SODIUM PHOSPHATE], for which the Hit score was 0.2627.

For `C#Cc1cccc(Nc2ncnc3cc4c(cc23)OCCOCCOCCO4)c1` [ICOTINIB], the Hit score was found to be 0.1043.

`CCOC(=O)[C@H]1O[C@@H]1C(=O)N[C@@H](CC(C)C)C(=O)NCCC(C)C` [ALOXISTATIN] displayed a Hit score of 0.7896.

For `CC[C@H]1[C@@H](O)[C@@H]2[C@H](CC[C@]3(C)[C@@H]([C@H](C)CCC(=O)O)CC[C@@H]23)[C@@]2(C)CC[C@@H](O)C[C@@H]12` [OBETICHOLIC ACID], the Hit score was 0.5073.

As for `C=CC[N+]1([C@H]2C[C@H]3[C@@H]4CC[C@H]5C[C@H](O)[C@@H](N6CCOCC6)C[C@]5(C)[C@H]4CC[C@]3(C)[C@H]2OC(C)=O)CCCC1` [ROCURONIUM], the Hit score is listed as 0.1086.

Regarding `C=C1/C(=C\C=C2/CCC[C@]3(C)[C@@H]([C@H](C)CC[C@@H](O)C(C)C)CC[C@@H]23)C[C@@H](O)C[C@@H]1O` [TACALCITOL], the Hit score is listed as 0.4469.

`CC(C)(C)NCC(O)c1cc(Cl)c(N)c(C(F)(F)F)c1` (centres undefined) [MABUTEROL] gave a Hit score of -0.1589.

As to `CC(C)(C)CC(C)(C)c1ccc(OCCOCC[N+](C)(C)Cc2ccccc2)cc1` [BENZETHONIUM], the Hit score is given as 0.03086.

Regarding `O=C(CNc1cccc(Cl)c1)NC1CCCN(c2ncnc3[nH]ccc23)C1` (centres undefined), the Hit score is given as 0.1071.

In turn, `O=C(O)c1ccccc1C(=O)Nc1ccc(S(=O)(=O)Nc2nccs2)cc1` [PHTHALYLSULFATHIAZOLE] registered a Hit score of 0.0541.

`Cl.OC[C@H]1NC[C@@H](O)[C@@H](O)[C@@H]1O` came in with a Hit score of 0.1457.

`O=C(O)c1ccc2c(c1)nc(Nc1cccc(Cl)c1)c1ccncc12` [SILMITASERTIB] came in with a Hit score of 0.7608.

The molecule `N#Cc1c(N2C[C@@H]3NCCO[C@H]3C2)c(F)cc2c(=O)c(C(=O)O)cn(C3CC3)c12` [FINAFLOXACIN] displayed a Hit score of 0.04952.

In the case of `CCC(C)(C)C(=O)O[C@H]1C[C@@H](C)C=C2C=C[C@H](C)[C@H](CC[C@@H]3C[C@@H](O)CC(=O)O3)[C@H]21` [SIMVASTATIN], the Hit score was 0.1206.

`Cc1ccc(NC(=O)C2(c3ccc4c(c3)OC(F)(F)O4)CC2)nc1-c1cccc(C(=O)O)c1` [LUMACAFTOR] gave a Hit score of 0.04797.

Consider `CC(C)NCC(O)COc1cccc2ccccc12` (centres undefined) [PROPRANOLOL], for which the Hit score stood at 0.3664.

`C[C@H]1[C@H](OC(=O)CCC(=O)O)O[C@@H]2O[C@@]3(C)CC[C@H]4[C@H](C)CC[C@@H]1[C@@]24OO3` [ARTESUNATE] displayed a Hit score of 0.2142.
